Bioassay records as filed in PubChem BioAssay.
TEAD-YAP inh: TEAD-YAP interaction inhibition, primary screen, TEAD-YAP interaction inhibitor project, luminescence, HEK-TIYL cells | TEAD-Gal4/YAP UAS-luciferase luminescence | 640,000 tested, 1.4% active | inhibition, % at 9.12 µM; in the data active means inhibition above about 32%;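 further: 0% = median of test compound wells and 100% = reference inhibitor wells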
FBW7 activator: FBW7 E3 ligase activators, primary screen, biochemical, AlphaScreen, human | F-box/WD repeat-containing protein 7 (Homo sapiens), Q969H0 | AlphaScreen FBW7–phospho-cyclin E peptide binding, activator screen | normalized activity (activation), % at 26.1 µM | 650,000 tested, 0.13% active | AID 1259310, 2017; in the data active means normalized activity above about 1.9%;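 further: purified mutant Fbw7 with reduced substrate affinity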
GPR151 activ: activators of human GPR151, primary screen, cell-based, PathHunter beta-arrestin, luminescence; PathHunter beta-arrestin GPR151 cells; AID 1508602, 2020; activation, % at 11.2 µM; 650,000 tested, 1% active; G-protein coupled receptor 151 (Homo sapiens), Q8TDV0; in the data active means activation above about 4.9%;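 further: 0% = median of compound wells and 100% = cells with positive control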
MITF primary: MITF inhibitors, primary screen, biochemical, AlphaScreen, human | AID 1259374, 2018 | inhibition, % at 2.6 µM | 650,000 tested, 0.91% active | AlphaScreen MITF homodimerization, bead proximity signal | Microphthalmia-associated transcription factor (Homo sapiens), O75030; in the data active means inhibition above about 50%;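 further: 0% = vehicle wells with protein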
Target sequence (O75030 whole entry, looked up): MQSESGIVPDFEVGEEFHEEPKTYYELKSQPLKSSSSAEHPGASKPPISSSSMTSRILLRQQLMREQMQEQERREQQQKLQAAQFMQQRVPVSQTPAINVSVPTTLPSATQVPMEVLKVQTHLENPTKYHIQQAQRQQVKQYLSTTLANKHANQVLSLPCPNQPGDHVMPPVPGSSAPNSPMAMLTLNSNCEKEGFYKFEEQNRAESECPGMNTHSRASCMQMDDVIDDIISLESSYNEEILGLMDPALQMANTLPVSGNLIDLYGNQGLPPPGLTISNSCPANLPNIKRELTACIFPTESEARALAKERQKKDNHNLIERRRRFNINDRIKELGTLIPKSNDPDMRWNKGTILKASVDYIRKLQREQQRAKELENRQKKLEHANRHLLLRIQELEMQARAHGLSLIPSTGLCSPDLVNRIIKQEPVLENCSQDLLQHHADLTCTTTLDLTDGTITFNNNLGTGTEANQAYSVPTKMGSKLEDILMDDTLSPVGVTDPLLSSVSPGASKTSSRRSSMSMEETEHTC
Active calls of the source: *. Only some compounds are listed: those with a hit (about 3.4% of all), similar ones and a draw of the others.

How did c1ccc(Nc2nc(Nc3ccc(N4CCOCC4)cc3)c3ncn(-c4ccsc4)c3n2)nc1 do in these assays?
TEAD-YAP inh: 37*; FBW7 activator: 0; GPR151 activ: 1; MITF primary: 2

What do the screens show for `Nc1c(S(=O)(=O)O)cc(Nc2ccc(Nc3nc(Cl)nc(Nc4ccc(S(=O)(=O)O)cc4)n3)c(S(=O)(=O)O)c2)c2c1C(=O)c1ccccc1C2=O`?
TEAD-YAP inh: 11; FBW7 activator: 0; GPR151 activ: -2; MITF primary: 61*

Results for Cc1ccc(-c2nnc(N3CCN(C(=O)CN4CCCC4)CC3)c3ccccc23)cc1 ?
TEAD-YAP inh: 1; FBW7 activator: 0; GPR151 activ: 1; MITF primary: 8

What do the screens show for `Cc1noc(C)c1CC(=O)N1CCOc2ccc(C(O)c3ccccn3)cc2C1` (stereo not drawn)?
TEAD-YAP inh: -4; FBW7 activator: 0; GPR151 activ: 0; MITF primary: 8

What do the screens show for `Nc1ccc(-c2cnn3c(NCc4cccs4)ccnc23)cc1`?
TEAD-YAP inh: 71*; FBW7 activator: -1; GPR151 activ: 0; MITF primary: -12

How did CCOc1ccc(S(=O)(=O)N2c3ccccc3CC2C)cc1 (stereo not drawn) do in these assays?
TEAD-YAP inh: 52*; FBW7 activator: 0; GPR151 activ: 1; MITF primary: 4

How did COc1cccc(/C=N/NC(=S)Nc2cccnc2)c1 do in these assays?
TEAD-YAP inh: -23; FBW7 activator: 0; GPR151 activ: 2; MITF primary: 0

How did CCN(CC)C(=O)C1CCCN(c2nc(NCc3nc4ccccc4[nH]3)c3ncn(C(C)C)c3n2)C1 (stereo not drawn) do in these assays?
TEAD-YAP inh: 30; FBW7 activator: 0; GPR151 activ: 1; MITF primary: -2

What do the screens show for `Cc1nn2c(=O)c3c4c(sc3nc2c2ccccc12)CCCC4`?
TEAD-YAP inh: 52*; FBW7 activator: 0; GPR151 activ: 0; MITF primary: 2

How did OCCNc1nc(-c2ccc(N3CCOCC3)nc2)nc2c1ncn2-c1ccccc1 do in these assays?
TEAD-YAP inh: 61*; FBW7 activator: 0; GPR151 activ: -1; MITF primary: 5

What do the screens show for `COc1ccc(CNC(=O)N2CCN(Cc3nc(-c4ccco4)cs3)CC2)cc1OC`?
TEAD-YAP inh: 54*; FBW7 activator: 0; GPR151 activ: 2; MITF primary: 0

How did CCOc1ccc(C2NC(=O)NC(C)=C2C(=O)OCc2ccc3c(c2)OCO3)cc1 (stereo not drawn) do in these assays?
TEAD-YAP inh: 56*; FBW7 activator: 0; GPR151 activ: 0; MITF primary: 15

How did CN1C2CCC1/C(=C\c1ccco1)C(=O)/C2=C\c1ccco1 do in these assays?
TEAD-YAP inh: 4; FBW7 activator: 0; GPR151 activ: -1; MITF primary: 54*

How did COC(=O)c1sc2nc(N)c(C#N)c(-c3ccc(Cl)cc3)c2c1N do in these assays?
TEAD-YAP inh: 3; FBW7 activator: 0; GPR151 activ: 0; MITF primary: 5

What do the screens show for `COc1cccc(C2C=C(c3cccc(Br)c3)Nc3nnnn32)c1` (stereo not drawn)?
TEAD-YAP inh: 49*; FBW7 activator: 0; GPR151 activ: -1; MITF primary: 7

How did O=C1CC(C(=O)N2CCC(Oc3ccc(C(=O)NCCc4ccccc4)cc3)CC2)CN1 (stereo not drawn) do in these assays?
TEAD-YAP inh: 80*; FBW7 activator: 0; GPR151 activ: 0; MITF primary: 10

Results for CCOC(=O)c1[nH]c(C)c(C(=O)Nc2cccc(C)c2C)c1C ?
TEAD-YAP inh: 42*; FBW7 activator: 0; GPR151 activ: 1; MITF primary: 8

What do the screens show for `Cc1ccc(NC(=S)N(Cc2ccccc2)Cc2cccs2)cc1C`?
TEAD-YAP inh: 57*; FBW7 activator: 0; GPR151 activ: 1; MITF primary: -7

Results for c1coc(-c2ncc3ccccn23)c1 ?
TEAD-YAP inh: -15; FBW7 activator: -1; GPR151 activ: 0; MITF primary: 18

Results for COc1cccc(/C=N\Nc2cc(C)c3ccccc3n2)c1OC ?
TEAD-YAP inh: 60*; FBW7 activator: 0; GPR151 activ: 4; MITF primary: 3

What do the screens show for `CC1Cc2ccccc2N1C(=O)c1cc(F)cc(F)c1` (stereo not drawn)?
TEAD-YAP inh: 2; FBW7 activator: 0; GPR151 activ: 0; MITF primary: 25

What do the screens show for `NC(=O)c1ccsc1NC(=O)c1ccc2c(c1)CCCC2`?
TEAD-YAP inh: 58*; FBW7 activator: 0; GPR151 activ: -10; MITF primary: 6

How did Cc1cccc(NC(=O)CSc2cc(C)[nH]c(=O)n2)c1 do in these assays?
TEAD-YAP inh: 9; FBW7 activator: 0; GPR151 activ: 0; MITF primary: -7

How did NC(=O)c1ccc(-c2nc(NCCCN3CCCC3=O)c3ncn(-c4ccccc4)c3n2)cc1 do in these assays?
TEAD-YAP inh: 55*; FBW7 activator: 0; GPR151 activ: 1; MITF primary: 14

How did CCC(=O)Nc1ccc2c(c1)C(=O)N(C1CCCCC1)C2=O do in these assays?
TEAD-YAP inh: -13; FBW7 activator: 0; GPR151 activ: 0; MITF primary: -1

How did CCOc1ccc(N(C(=O)C(C)Oc2ccccc2)C2C=CS(=O)(=O)C2)cc1 (stereo not drawn) do in these assays?
TEAD-YAP inh: -10; FBW7 activator: 0; GPR151 activ: 0; MITF primary: 0

How did COc1ccc(-c2noc(C3CCCN(C(=O)c4c(OC)cccc4OC)C3)n2)cc1 (stereo not drawn) do in these assays?
TEAD-YAP inh: 47*; FBW7 activator: 0; GPR151 activ: 1; MITF primary: -4

Results for O=C1NC(=O)N(c2ccccc2F)C(=O)/C1=C/c1ccc(I)o1 ?
TEAD-YAP inh: 5; FBW7 activator: 0; GPR151 activ: 0; MITF primary: 52*

How did Cc1sc(N)nc1-c1ccc2c(c1)CC(C)N2S(C)(=O)=O (stereo not drawn) do in these assays?
TEAD-YAP inh: 7; FBW7 activator: 0; GPR151 activ: -2; MITF primary: 4

Results for Oc1oc(-c2ccccc2Br)nc1C=Nc1ccc(Br)cc1 ?
TEAD-YAP inh: -1; FBW7 activator: 0; GPR151 activ: 1; MITF primary: -3

What do the screens show for `COc1cc(NS(=O)(=O)c2ccc(Cl)cc2)c(OC)cc1Br`?
TEAD-YAP inh: 34*; FBW7 activator: 0; GPR151 activ: 0; MITF primary: 21

Results for COCCNC(=O)Cn1c(-c2cccs2)cc2ccccc21 ?
TEAD-YAP inh: -3; FBW7 activator: 0; GPR151 activ: -1; MITF primary: 5
